The results in this text go back to PubChem BioAssay (NCATS).

Records with an inconclusive call do not appear. The source made the active and inactive calls. Unless noted, calls come from the whole dose curve; as a rule, active = well fitted curve in either direction with a large enough effect (not every such curve was filed as active); inconclusive = small, poorly fitted or top-dose-only effect, or another doubt; inactive = flat fitted curve, though single readings scatter.

The target in test [1] is Lysosomal acid glucosylceramidase (Homo sapiens) (UniProt P04062). Put plainly: Glucocerebrosidase-p2 (AID 348; in the data active = potency below about 10 µM; note: potency is the fitted concentration of half-maximal effect). The note with it: purified GBA, blue fluorogenic substrate, 40 min. An outline of the steps:
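Normal human glucocerebrosidase (0.2 nM) with blue fluorogenic substrate (80 uM final) in citrate/phosphate pH 5.9 with 10mM sodium taurocholate, 0.01% tween-20; 40 min RT, NaOH/glycine stop; fluorescence Ex 365/Em 440; AC50 from a titration from 0.6 nM upwards.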

A short description of test [2]: AP1 Signaling Pathway (AID 357). Note: % is set by controls: 0 for no effect and ±100 for the full control effect. The note with it: ME-180 AP-1-bla reporter, EGF-induced, beta-lactamase ratio, 5 h; at 7.69 µM (top of the series) unless noted. Put shortly: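 A ratiometric CCF4 readout (405 nm excitation; 460 and 530 nm emission) quantified AP-1-driven beta-lactamase in ME-180 cells after 5 h with compound and EC50 EGF; AC50 values were derived for activators and inhibitors.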

For test [3], the target named is Cytochrome P450 1A2 (Homo sapiens) (UniProt P05177). Put plainly: p450-cyp1a2 (AID 410; calls by dose curve; note: potency is the fitted concentration of half-maximal effect). To be noted: recombinant CYP1A2, luciferin-ME demethylation, luminescence; series mostly up to 57 µM. An outline of the steps:
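Read-out is luminescence from luciferin produced by CYP1A2 demethylation of Luciferin-ME (100uM, at Km). Detection reagent stopped the 60 min NADPH-dependent reaction; signals were normalized to 57 uM furafylline.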

A short description of test [4]: NFAT Signaling Pathway (AID 444).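 Note: carbachol stimulus at about its EC50 of 1 µM final; % is set by controls: 0 for no effect and ±100 for the full control effect.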 To be noted: Jurkat NFAT-bla M1, carbachol, beta-lactamase ratio, 5 h; at 7.69 µM (top of the series) unless noted. An outline of the steps: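 Jurkat cells with NFAT-driven β-lactamase reporter and co-expressed M1 receptor, stimulated with carbachol (final 1 uM, ~EC50), compound titration, 5 h at 37 °C. CCF4 loaded 1 h at RT; 460/530 nm ratio gave %activity and AC50.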

Test [5] is described as follows: Stat Signaling Pathway (AID 446).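 Note: ME-180 cervical cancer cells given 40 pM IL-6 alongside compound; SIE-controlled beta-lactamase reporter measured as 460/530 nm FRET emission ratio; % is set by controls: 0 for no effect and ±100 for the full control effect.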 To be noted: ME-180 SIE beta-lactamase reporter, IL-6 stimulated, 5 h; at 7.69 µM (top of the series) unless noted. An outline of the steps: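 Compound effects on IL-6-induced STAT reporter activity were measured in ME-180 cells. After overnight culture, cells were co-treated with 40 pM IL-6 for 5 hrs before beta-lactamase substrate loading at room temperature.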

In test [6] the target is Glucocorticoid receptor (Homo sapiens) (UniProt P04150). Put plainly: GR-EFC Redistribution (AID 451; calls by dose curve; note: potency is the fitted concentration of half-maximal effect). To be noted: CHO-K1 GR-EFC translocation, beta-gal luminescence, 2 h. An outline of the steps:
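CHO-K1 cells expressing nuclear EA and GR-ED fragments of b-gal; compounds titrated up to 46 uM final, 2 h at 37 C. GR nuclear translocation read as complemented b-gal luminescence after 1 h RT detection.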

Test [7] has as its target Mitogen-activated protein kinase 10 (Mus musculus) (UniProt Q61831). Put plainly: JNK3 AlphaScreen Assay (AID 530).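 Note: kinase came from lysate of stimulated human HepG2 cells; signal reports phosphorylation of biotinylated GST-cJun 1-79 at Ser73 with 10 µM ATP; % is set by controls: 0 for no effect and ±100 for the full control effect.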 The note with it: JNK3 lysate, c-Jun phosphorylation; series mostly up to 57.1 µM. An outline of the steps:
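HepG2 lysate (IL-1b/TNFa pre-activated) + biotin-GST-cJun 1-79 + anti-pSer73 cJun; cpd titration, 15 min RT; ATP 10 uM start; Tris pH 7.6, MgCl2, DTT, vanadate; beads in EDTA buffer; AlphaScreen.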
(In Alpha technology, singlet oxygen from a donor bead excites a nearby acceptor bead.)

In test [8] the target is 3',5'-cyclic-AMP phosphodiesterase 4B (Homo sapiens) (UniProt Q07343). Put plainly: qHTS Assay for Inhibitors of PDE-IV (AID 607; active = well fitted activation curve with a large enough effect in the main read-out, with a control signal flat, not every such curve was filed as active; note: % of control where 0% means no effect). To be noted: HEK293 ACTOne CNG channel cells, membrane potential fluorescence; series mostly up to 22.9 µM. Put shortly: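 ACTOne HEK293 cells carry a modified cAMP-gated CNG channel and express endogenous PDE4; plated 1000 cells/well, compounds up to 22.9 uM final. Membrane-potential dye fluorescence (ex 535/em 590) was read; parental cells received 10 uM forskolin + 100 uM RO 20-1724.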
Chain of 3',5'-cyclic-AMP phosphodiesterase 4B (Homo sapiens) (Q07343 whole entry, looked up): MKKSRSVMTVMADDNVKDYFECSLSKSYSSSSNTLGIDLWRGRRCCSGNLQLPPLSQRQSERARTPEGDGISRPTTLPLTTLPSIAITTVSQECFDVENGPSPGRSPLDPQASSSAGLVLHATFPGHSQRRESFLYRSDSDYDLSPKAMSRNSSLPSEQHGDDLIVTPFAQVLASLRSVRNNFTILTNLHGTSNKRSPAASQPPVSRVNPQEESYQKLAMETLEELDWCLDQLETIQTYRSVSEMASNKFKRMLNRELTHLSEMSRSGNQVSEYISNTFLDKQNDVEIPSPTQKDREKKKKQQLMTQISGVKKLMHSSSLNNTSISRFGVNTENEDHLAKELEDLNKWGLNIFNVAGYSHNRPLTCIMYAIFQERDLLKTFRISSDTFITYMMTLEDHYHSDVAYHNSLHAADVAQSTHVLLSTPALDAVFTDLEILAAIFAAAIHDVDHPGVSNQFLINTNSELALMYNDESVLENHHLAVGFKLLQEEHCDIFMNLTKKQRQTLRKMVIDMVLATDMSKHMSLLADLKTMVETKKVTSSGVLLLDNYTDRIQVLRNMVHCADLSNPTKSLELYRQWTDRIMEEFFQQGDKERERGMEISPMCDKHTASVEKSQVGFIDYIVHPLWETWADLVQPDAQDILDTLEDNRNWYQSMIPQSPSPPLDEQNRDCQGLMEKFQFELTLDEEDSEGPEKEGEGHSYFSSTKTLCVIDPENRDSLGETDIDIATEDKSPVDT
In general terms: In qHTS, concentration-response curves come from the screen itself.

For test [9], the target named is Cytochrome P450 3A4 (Homo sapiens) (UniProt P08684). Put plainly: qHTS Assay for Activators of Cytochrome P450 3A4 (AID 885; active = well fitted curve in the direction sought with a large enough effect; an effect the other way counts as inactive or inconclusive; note: nearly all actives have a fitted effect of over 65% in size). The note with it: recombinant CYP3A4, Luciferin-PPXE luminescence, 60 min; series mostly up to 57.1 µM. An outline of the steps:
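CYP3A4 activity: Luciferin-PPXE O-dealkylation, 25uM substrate, 200mM KPO4, RT throughout. Read-out is luciferase luminescence; higher values reflect activation.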

In test [10] the target is Cytochrome P450 2C19 (Homo sapiens) (UniProt P33261). Put plainly: qHTS Assay for Inhibitors and Substrates of Cytochrome P450 2C19 (AID 899; active = well fitted curve in the direction sought with a large enough effect; an effect the other way counts as inactive or inconclusive; note: potency is the fitted concentration of half-maximal effect; nearly all actives have a fitted effect of over 60% in size). To be noted: recombinant CYP2C19, luciferin-H EGE luminescence; series mostly up to 57.1 µM. An outline of the steps:
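Signal comes from luciferase acting on luciferin released by CYP2C19-mediated hydroxylation of Luciferin-H EGE, 10uM (KM). Assay mix: 5nM enzyme, 50mM KPO4; 60 min at 37C with NADPH regeneration. Data normalized against 57uM ketoconazole.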

Test [11] is described as follows: qHTS Assay for Lipid Storage Modulators (AID 1519; calls by dose curve). The note with it: Drosophila S3 cells, BODIPY lipid droplet/cell ratio, laser cytometry, cells loaded with oleic acid; for activity change, negative = inhibition: at 57.5 µM (top of the series). An outline of the steps:
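Cells seeded at 5,000 per well were treated with compounds over a concentration series and loaded with oleic acid (400 uM, as added). Lipid droplet fluorescence (488 nm excitation, 500-530 nm channel) was read by laser-scanning cytometry and normalized to 20 uM Triacsin C.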

Test [12] can be described thus: Primary qHTS for small molecule stabilizers of the endoplasmic reticulum resident proteome: Secreted ER Calcium Modulated Protein (SERCaMP) assay (AID 1508630; active = well fitted curve in the direction sought with a large enough effect; an effect the other way counts as inactive or inconclusive; note: % is set by controls: 0 for no effect and ±100 for the full control effect). The note with it: SH-SY5Y GLuc-SERCaMP (Gaussia luciferase released on ER calcium loss) secretion, thapsigargin, luminescence; series mostly up to 38.4 µM. An outline of the steps:
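The SH-SY5Y reporter protocol was run at 3 concentrations up to 38.3 uM (primary) or 11 concentrations (follow-up): 16 h compound, 100 nM thapsigargin for 4 h, then extracellular luciferase luminescence.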

A short description of test [13]: qHTS Assay for Identification of Small Molecule Agonists for Hypoxia Response Element Signaling Pathway (AID 914; active = well fitted activation curve with a large enough effect in the signal ratio, with a control signal flat, not every such curve was filed as active; the % refers to the signal ratio; note: % of control where 0% means no effect). The note with it: ME-180 (cervical carcinoma) HRE-bla reporter, beta-lactamase ratio, CoCl2, 17 h; activation: stronger effect = higher value. Put shortly: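 A beta-lactamase reporter under hypoxia response element control in ME-180 cells served as the system. Compound titrations plus EC50 CoCl2 ran 17 h at 37 degrees Celsius; AC50 values were fitted from %Activity.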

Test [14] addresses Cytochrome P450 2D6 (Homo sapiens) (UniProt P10635). Put plainly: qHTS Assay for Inhibitors and Substrates of Cytochrome P450 2D6 (AID 891; active = well fitted curve in the direction sought with a large enough effect; an effect the other way counts as inactive or inconclusive;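 note: luciferin methyl ether substrate demethylated by CYP2D6 with NADPH regeneration; % is set by controls: 0 for no effect and ±100 for the full control effect; nearly all actives have a fitted effect of over 60% in size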). The note with it: recombinant CYP2D6, luciferin-ME EGE luminescence; series mostly up to 57.1 µM. An outline of the steps:
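Luminescent read-out of luciferin formed by 5 nM human CYP2D6 demethylating 30 uM Luciferin-ME EGE (Km level) over 60 min at room temperature after NADPH regeneration addition. Data normalized to full inhibition by 1.43 uM quinidine.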

Test [15] concerns the target Glucocorticoid receptor (Homo sapiens) (UniProt P04150). Put plainly: GR-GFP Redistribution (AID 450;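 active = compounds whose dose series gives a full or clear partial fitted curve of increased nuclear translocation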; note: potency is the fitted concentration of half-maximal effect). The note with it: U2OS GR-GFP nuclear translocation, laser cytometry, 2 h.
The target in test [16] is Cytochrome P450 2C9 (Homo sapiens) (UniProt P11712). Put plainly: qHTS Assay for Inhibitors and Substrates of Cytochrome P450 2C9 (AID 883; active = well fitted curve in the direction sought with a large enough effect; an effect the other way counts as inactive or inconclusive; note: % is set by controls: 0 for no effect and ±100 for the full control effect; nearly all actives have a fitted effect of over 60% in size). To be noted: recombinant CYP2C9, luciferin-H luminescence, 60 min; series mostly up to 57.1 µM. Put shortly: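 Signal: luciferase luminescence reporting luciferin produced by CYP2C9. Conditions: 10nM enzyme, Luciferin-H 100uM at KM, 25mM KPO4, 37C, 60 min NADPH-driven reaction. Reference: 57uM sulphaphenazole as 100% inhibition.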
Chain of Cytochrome P450 2C9 (Homo sapiens) (P11712 whole entry, looked up): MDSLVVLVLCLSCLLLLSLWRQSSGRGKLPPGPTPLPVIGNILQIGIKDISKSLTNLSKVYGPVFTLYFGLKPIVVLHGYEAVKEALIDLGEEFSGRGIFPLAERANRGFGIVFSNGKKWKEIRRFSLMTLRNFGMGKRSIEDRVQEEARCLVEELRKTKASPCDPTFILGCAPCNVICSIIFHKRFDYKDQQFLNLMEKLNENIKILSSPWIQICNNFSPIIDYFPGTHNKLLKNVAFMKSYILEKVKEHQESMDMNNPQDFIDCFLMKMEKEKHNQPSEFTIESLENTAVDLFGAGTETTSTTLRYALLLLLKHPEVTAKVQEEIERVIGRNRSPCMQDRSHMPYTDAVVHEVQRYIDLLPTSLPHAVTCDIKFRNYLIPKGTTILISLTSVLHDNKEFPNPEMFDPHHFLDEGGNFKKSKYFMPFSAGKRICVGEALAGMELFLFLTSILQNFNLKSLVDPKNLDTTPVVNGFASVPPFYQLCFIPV

The target of test [17] is Cytochrome P450 3A4 (Homo sapiens) (UniProt P08684). Put plainly: qHTS Assay for Inhibitors and Substrates of Cytochrome P450 3A4 (AID 884; active = well fitted curve in the direction sought with a large enough effect; an effect the other way counts as inactive or inconclusive; note: potency is the fitted concentration of half-maximal effect; nearly all actives have a fitted effect of over 50% in size). To be noted: recombinant CYP3A4, Luciferin-PPXE luminescence; series mostly up to 57.1 µM. An outline of the steps:
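Luminescent readout of luciferin produced by CYP3A4 (20 nM) dealkylation of Luciferin-PPXE, 25 uM (its KM). NADPH-driven reaction ran 60 min at RT after 10 min compound preincubation; data scaled to 57 uM ketoconazole as 100% inhibition.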

Where [18] appears, read: measured here: cell count channel max response.
Where [19] appears, read: measured here: lipid channel max response.

Chain of Lysosomal acid glucosylceramidase (Homo sapiens) (P04062 whole entry, looked up): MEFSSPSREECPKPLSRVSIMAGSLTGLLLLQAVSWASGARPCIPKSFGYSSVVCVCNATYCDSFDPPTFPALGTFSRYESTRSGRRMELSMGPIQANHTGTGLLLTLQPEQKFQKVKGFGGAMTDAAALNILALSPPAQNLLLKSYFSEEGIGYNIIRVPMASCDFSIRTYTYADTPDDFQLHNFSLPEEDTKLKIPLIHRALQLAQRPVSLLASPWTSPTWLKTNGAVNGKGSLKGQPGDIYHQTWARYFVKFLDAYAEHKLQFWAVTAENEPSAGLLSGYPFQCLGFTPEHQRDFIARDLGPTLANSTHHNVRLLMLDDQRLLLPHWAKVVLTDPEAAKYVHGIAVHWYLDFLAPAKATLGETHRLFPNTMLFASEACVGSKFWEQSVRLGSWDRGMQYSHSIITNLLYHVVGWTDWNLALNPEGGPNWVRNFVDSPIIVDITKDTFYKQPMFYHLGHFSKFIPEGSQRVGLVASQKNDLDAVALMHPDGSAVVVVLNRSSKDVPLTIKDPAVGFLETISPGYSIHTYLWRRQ
Chain of Cytochrome P450 3A4 (Homo sapiens) (P08684 whole entry, looked up): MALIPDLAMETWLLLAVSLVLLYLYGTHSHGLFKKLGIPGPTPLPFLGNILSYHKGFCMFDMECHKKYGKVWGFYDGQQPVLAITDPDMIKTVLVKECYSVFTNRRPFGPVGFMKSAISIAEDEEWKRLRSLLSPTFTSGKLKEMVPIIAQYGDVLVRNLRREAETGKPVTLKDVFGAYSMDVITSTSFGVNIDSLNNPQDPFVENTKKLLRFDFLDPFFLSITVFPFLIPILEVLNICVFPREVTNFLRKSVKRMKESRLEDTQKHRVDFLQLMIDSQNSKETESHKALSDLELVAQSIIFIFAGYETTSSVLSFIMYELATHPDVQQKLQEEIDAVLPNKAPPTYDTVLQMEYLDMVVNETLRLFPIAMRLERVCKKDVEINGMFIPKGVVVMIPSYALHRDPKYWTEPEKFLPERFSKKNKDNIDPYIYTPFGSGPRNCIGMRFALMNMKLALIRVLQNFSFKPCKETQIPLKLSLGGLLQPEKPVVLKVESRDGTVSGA
Chain of Glucocorticoid receptor (Homo sapiens) (P04150 whole entry, looked up, the tested form may be a part): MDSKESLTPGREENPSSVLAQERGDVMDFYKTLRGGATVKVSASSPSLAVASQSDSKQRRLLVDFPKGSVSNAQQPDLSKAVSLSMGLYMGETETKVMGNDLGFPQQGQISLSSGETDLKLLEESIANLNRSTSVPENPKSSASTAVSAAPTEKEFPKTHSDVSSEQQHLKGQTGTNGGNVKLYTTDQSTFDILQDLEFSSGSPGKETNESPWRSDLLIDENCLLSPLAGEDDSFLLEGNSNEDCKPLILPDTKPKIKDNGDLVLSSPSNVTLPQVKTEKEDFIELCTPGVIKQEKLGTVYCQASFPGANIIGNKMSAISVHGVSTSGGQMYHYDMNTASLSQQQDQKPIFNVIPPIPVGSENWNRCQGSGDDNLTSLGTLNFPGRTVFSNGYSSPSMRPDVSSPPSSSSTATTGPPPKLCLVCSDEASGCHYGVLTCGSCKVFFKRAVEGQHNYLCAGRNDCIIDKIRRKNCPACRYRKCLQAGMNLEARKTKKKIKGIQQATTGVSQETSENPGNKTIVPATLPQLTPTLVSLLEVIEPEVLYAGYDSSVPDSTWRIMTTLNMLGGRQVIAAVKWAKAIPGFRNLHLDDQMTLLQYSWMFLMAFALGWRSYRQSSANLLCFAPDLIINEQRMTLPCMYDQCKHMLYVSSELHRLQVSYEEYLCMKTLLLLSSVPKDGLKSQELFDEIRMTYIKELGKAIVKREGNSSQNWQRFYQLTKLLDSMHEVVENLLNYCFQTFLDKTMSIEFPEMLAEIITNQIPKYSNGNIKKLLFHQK
Chain of Cytochrome P450 1A2 (Homo sapiens) (P05177 whole entry, looked up): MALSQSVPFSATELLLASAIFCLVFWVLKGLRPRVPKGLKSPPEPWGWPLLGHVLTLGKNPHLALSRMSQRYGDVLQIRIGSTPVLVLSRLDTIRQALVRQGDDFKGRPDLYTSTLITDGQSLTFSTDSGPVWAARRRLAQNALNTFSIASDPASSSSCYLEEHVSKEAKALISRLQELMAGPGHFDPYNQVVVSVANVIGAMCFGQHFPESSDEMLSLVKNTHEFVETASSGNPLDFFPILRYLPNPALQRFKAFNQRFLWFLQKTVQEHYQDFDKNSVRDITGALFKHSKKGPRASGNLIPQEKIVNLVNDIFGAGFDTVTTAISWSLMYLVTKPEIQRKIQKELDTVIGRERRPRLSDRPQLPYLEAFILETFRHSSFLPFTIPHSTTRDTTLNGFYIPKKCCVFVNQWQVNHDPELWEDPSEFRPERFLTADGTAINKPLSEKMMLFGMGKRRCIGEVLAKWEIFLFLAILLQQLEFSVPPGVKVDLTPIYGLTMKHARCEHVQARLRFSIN
Chain of Cytochrome P450 2C19 (Homo sapiens) (P33261 whole entry, looked up): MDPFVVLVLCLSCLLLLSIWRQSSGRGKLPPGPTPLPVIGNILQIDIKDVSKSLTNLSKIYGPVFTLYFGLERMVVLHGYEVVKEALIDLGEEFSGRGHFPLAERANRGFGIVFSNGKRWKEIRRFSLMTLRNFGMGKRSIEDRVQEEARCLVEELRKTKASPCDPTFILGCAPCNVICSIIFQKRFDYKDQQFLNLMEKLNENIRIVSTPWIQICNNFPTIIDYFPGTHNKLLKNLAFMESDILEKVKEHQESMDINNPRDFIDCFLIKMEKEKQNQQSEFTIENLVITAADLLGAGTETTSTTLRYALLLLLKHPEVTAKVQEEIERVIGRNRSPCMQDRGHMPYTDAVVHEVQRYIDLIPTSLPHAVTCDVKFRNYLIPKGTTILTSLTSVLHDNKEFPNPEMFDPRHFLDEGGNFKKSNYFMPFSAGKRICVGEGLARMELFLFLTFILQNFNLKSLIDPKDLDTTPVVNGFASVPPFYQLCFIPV
Chain of Cytochrome P450 2D6 (Homo sapiens) (P10635 whole entry, looked up): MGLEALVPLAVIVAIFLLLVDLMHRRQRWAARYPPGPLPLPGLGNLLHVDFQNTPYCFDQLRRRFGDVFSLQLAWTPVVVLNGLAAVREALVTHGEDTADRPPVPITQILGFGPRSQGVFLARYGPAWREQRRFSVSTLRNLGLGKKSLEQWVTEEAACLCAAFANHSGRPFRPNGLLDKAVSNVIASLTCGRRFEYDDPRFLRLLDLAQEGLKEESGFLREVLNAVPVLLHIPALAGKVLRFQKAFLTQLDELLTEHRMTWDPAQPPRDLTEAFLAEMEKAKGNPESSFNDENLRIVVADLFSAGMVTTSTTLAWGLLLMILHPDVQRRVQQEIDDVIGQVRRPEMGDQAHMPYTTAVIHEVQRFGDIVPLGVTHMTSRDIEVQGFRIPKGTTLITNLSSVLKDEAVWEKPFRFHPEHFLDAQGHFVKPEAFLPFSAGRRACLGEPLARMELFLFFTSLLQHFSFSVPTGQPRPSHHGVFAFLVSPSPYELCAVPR

Turning to `O=C(Oc1ccccc1)N1CCC[C@@]2(CCN(c3ncccn3)C2)C1`, the Potency in [1] is > 11.4 µM (inactive); in test [3], 12.6 µM (active); in test [6], > 46 µM (inactive); in test [10] it was 2.51 µM (active). Moreover, the activity change, negative = inhibition in test [2] is 2.93% (inactive); in test [4], -0.482% (inactive); in test [11], 4.5% (inactive). For the same compound, the activity, negative = inhibition in test [5] is 9% (inactive). Further, in test [7], the result was inactive. Moreover, the Potency entry in [8], in [9] and in [12] was “inactive” each time. Also, the max response in test [11] (setting [18]) stood at 8.9%; in test [11] (setting [19]), 17.1%.

On to `COCC(=O)N1CCC[C@@]2(CCN(Cc3ccccc3OC)C2)C1`, for which the Potency is > 11.4 µM (inactive) in [1] and > 46 µM (inactive) in test [6]. The activity change, negative = inhibition was -5.37% (inactive) in [2], 7.38% (inactive) in test [4] and 3.26% (inactive) in test [11]. The Potency entry in [3], in test [8] and in test [12] was “inactive” each time. In [5], the activity, negative = inhibition is -1.88% (inactive). The outcome in test [7] was inactive. In addition, the activation in test [13] was -5.2% (inactive). Moreover, the max response in [11] (setting [18]) stood at 0.0589%; in [11] (setting [19]), 5.61%.

In the case of `COc1ccccc1CN1CC2(CCN(S(C)(=O)=O)CC2)C1`, the Potency in test [1] is > 11.4 µM (inactive); in test [6] it was > 46 µM (inactive). Also, the activity change, negative = inhibition is -11.2% (inactive) in test [2], -7.23% (inactive) in test [4] and 6.08% (inactive) in [11]. The Potency entry in test [3], in [8], in test [14] and in test [12] was “inactive” throughout. In test [5], the activity, negative = inhibition was 4.21% (inactive). For the same compound, the compound was classed as inactive in test [7]. Further, the max response is 11.6% in test [11] (setting [18]) and 24% in test [11] (setting [19]).

Turning to `Cn1cccc1C(=O)N1CCC[C@@]2(CCN(Cc3ccccc3)C2)C1`, the Potency in test [1] is > 11.4 µM (inactive); in [3], 10 µM (active); in [6] it was > 46 µM (inactive). Further, the activity change, negative = inhibition in test [2] was -8.23% (inactive); in test [4], -14.1% (inactive); in test [11], 3.81% (inactive). Further, in [7], the result was inactive. Besides, the Potency result in [8], in test [9] and in test [12] was “inactive” each time. Also, the max response is 5.36% in test [11] (setting [18]) and 9.58% in test [11] (setting [19]).

Consider `Cc1nc2cnc(N(C)C)nc2n(Cc2ccc(F)cc2)c1=O`, for which the Potency in test [1] was > 11.4 µM (inactive); in test [3], 2 µM (active); in test [15], > 9.22 µM (inactive); in test [6], > 46 µM (inactive); in test [17] it was 0.0251 µM (active); in [10] it was 1.58 µM (active). Also, the values for the activity change, negative = inhibition in test [2], in test [4] and in test [11] were 3.79% (inactive), 1.01% (inactive) and 5.88% (inactive), respectively. For the same compound, the result in [7] was inactive. Also, the Potency entry in test [16], in [9] and in test [12] was “inactive” throughout. Also, the max response is 15% in test [11] (setting [18]) and 21.5% in test [11] (setting [19]).

In the case of `CS(=O)(=O)N1CCC2(CC1)CN(Cc1nccs1)C2`, the Potency was > 11.4 µM (inactive) in test [1], 6.31 µM (active) in [3] and > 46 µM (inactive) in test [6]. Further, the figures for the activity change, negative = inhibition in [2], in test [4] and in test [11] were -7.04% (inactive), 11.5% (inactive) and 3.27% (inactive), respectively. Moreover, in [5], the activity, negative = inhibition was 6.32% (inactive). Moreover, the Potency result in test [8] and in test [12] was “inactive” throughout. Besides, the max response in test [11] (setting [18]) was found to be 13.6%; in [11] (setting [19]), 18.5%.

Consider `O=C(c1cccc(F)c1)N1CCC2(CCCN(c3ncccn3)C2)CC1`, for which the Potency was > 11.4 µM (inactive) in [1], 25.1 µM (active) in test [3], > 46 µM (inactive) in test [6] and 6.31 µM (active) in [10]. Besides, the activity change, negative = inhibition in test [2] was 4.38% (inactive); in [4] it was -6.9% (inactive); in [11] it was 3.73% (inactive). For the same compound, the activity, negative = inhibition in test [5] was -4.43% (inactive). In addition, the result in [7] was inactive. Moreover, the figures for the max response in test [11] (setting [18]) and in test [11] (setting [19]) were 1% and 9.03%, respectively. Also, the Potency entry in [12] was “inactive”.
